# PAD4 FP inh: inhibitors of human PAD4; inhibition, % at 6.36 µM; recombinant PAD4, RCA probe fluorescence polarization; AID 485272; hit rate 0.41% among 330,000;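 active = percent inhibition above a cutoff equal to the mean of all tested compounds plus 3 SD, cut at about 15% in these data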;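 also: 0% = PAD4 with RCA probe and DMSO and 100% = probe without PAD4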
# LYPLA2 counter: blocks human lysophospholipase 2, a PME1 counter-screen. inhibition, % at 5.9 µM. hit rate 0.38% among 320,000. O95372. recombinant LYPLA2, FP-Rh probe fluorescence polarization. AID 2177;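 active = inhibition above the screen-wide mean plus 3 SD, limit set per campaign, cut at about 26% in these data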;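 also: 0% = LYPLA2 with DMSO and 100% = wells lacking LYPLA2 enzyme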
# Target sequence (O95372 whole entry, looked up): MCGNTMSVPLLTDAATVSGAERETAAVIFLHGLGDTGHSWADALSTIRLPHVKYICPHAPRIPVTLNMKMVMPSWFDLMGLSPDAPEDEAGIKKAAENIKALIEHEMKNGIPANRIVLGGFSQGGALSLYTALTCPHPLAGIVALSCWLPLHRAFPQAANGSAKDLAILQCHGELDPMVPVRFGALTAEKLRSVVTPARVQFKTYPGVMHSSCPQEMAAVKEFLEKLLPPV
# PME-1 primary: blocks human protein phosphatase methylesterase 1. hit rate 0.53% among 320,000. Q9Y570. inhibition, % at 5.9 µM. recombinant PME-1, FP-Rh probe fluorescence polarization;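 active = inhibition above the campaign mean of all compounds plus 3 SD, cut at about 26% in these data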;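 also: competitive labeling of PME-1 active site by serine hydrolase directed probe; 0% = PME-1 with DMSO and 100% = wells lacking PME-1 enzyme; inhibitors block probe labeling so polarization falls and inhibition rises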
# GSTO1 inh: GSTO1 inhibition, counter-screen for RBBP9 inhibitors. inhibition, % at 5.96 µM. hit rate 1.1% among 300,000. AID 1974. P78417. recombinant GSTO1, activity-based probe fluorescence polarization;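 active = inhibition above the campaign mean inhibition plus 3 SD, cut at about 35% in these data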;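 also: 0% = GSTO1-1 with DMSO and 100% = wells lacking GSTO1-1 enzyme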
# Fam108B inh: blocks mouse Fam108B hydrolase in RBBP9 counter-screen. recombinant Fam108B, FP-Rh probe fluorescence polarization. inhibition, % at 9.51 µM. hit rate 0.33% among 300,000. AID 1947;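 active = inhibition above the screen mean inhibition plus 3 SD, computed separately per campaign, cut at about 18% in these data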;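 also: inhibitors lower polarization as less probe binds the enzyme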
# LYPLA1 counter: blocks human lysophospholipase 1, a PME1 counter-screen | O75608 | recombinant LYPLA1, FP-Rh probe fluorescence polarization | inhibition, % at 5.9 µM | hit rate 0.16% among 320,000 | AID 2174;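 active = inhibition above the mean of all tested compounds plus 3 SD, set per campaign, cut at about 14% in these data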;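 also: inhibitors block serine hydrolase probe labeling of LYPLA1 so polarization falls; 0% = enzyme with DMSO and 100% = wells lacking LYPLA1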
# Target sequence (O75608 whole entry, looked up): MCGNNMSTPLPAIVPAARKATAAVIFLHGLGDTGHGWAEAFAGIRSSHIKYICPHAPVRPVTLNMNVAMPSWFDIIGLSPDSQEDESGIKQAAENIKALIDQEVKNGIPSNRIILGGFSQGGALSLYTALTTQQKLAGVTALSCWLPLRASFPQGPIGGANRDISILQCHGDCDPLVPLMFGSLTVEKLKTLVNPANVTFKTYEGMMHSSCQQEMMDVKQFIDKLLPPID
# GSTO1 inh conf: GSTO1 (human) inhibition, confirmation | shares compounds with GSTO1 inh | recombinant GSTO1, probe fluorescence polarization | inhibition, % at 5.96 µM | hit rate 54% among 2,400 | AID 2176;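 active = inhibition above the primary screen's cutoff, its mean inhibition plus 3 SD, cut at about 35% in these data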;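 also: loss of polarization as inhibitors block binding of rhodamine sulfonate ester activity probe; 0% = GSTO1 with DMSO and 100% = wells lacking GSTO1 enzyme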
# GSTO1 ABPP inh: inhibitors of recombinant human GSTO1; hit rate 30% among 130; shares compounds with GSTO1 inh; gel ABPP SE-Rh probe fluorescence; inhibition, % at 1 µM;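 active = inhibition of the enzyme GSTO1 above about 75%, limit read from the data; inactive = inhibition below that limit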
# PAD4 confirm: PAD4 (human) inhibition, confirmed; shares compounds with PAD4 FP inh; recombinant PAD4, RCA probe fluorescence polarization; inhibition, % at 6.36 µM; hit rate 28% among 1,200; AID 488796;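 active = mean inhibition across replicates above the hit cutoff set by the earlier primary screen, cut at about 15% in these data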;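 also: inhibitors block active-site labeling by the probe so polarization falls; 0% = PAD4 with probe and DMSO and 100% = probe without PAD4 enzyme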
# Starred values were filed as active, the others as inactive; / = no result given. Most compounds without a hit are left out; they make up all but 1.8% or so of the library.
SMILES,PAD4 FP inh,LYPLA2 counter,PME-1 primary,GSTO1 inh,Fam108B inh,LYPLA1 counter,GSTO1 inh conf,others
O=C1NC(=O)N(Cc2ccco2)C(=O)/C1=C/c1ccc(-c2cccc([N+](=O)[O-])c2)o1,0,5,-2,40*,16,1,27,
COc1cc2c(cc1OC)-c1c3c(cc4c1[C@@H](C2)N(C)CC4)OCO3,57*,-1,0,79*,3,0,70*,PAD4 confirm=-9
O=C(Nc1ccc2ccccc2c1)c1nn(C23CC4CC(CC(C4)C2)C3)cc1Br,-4,-10,-14,-2,-7,-8,/,
Cc1nn(Cc2ccccc2Cl)c(C)c1C(=O)OCC(=O)NC1CCS(=O)(=O)C1 (configuration not stated),-3,4,2,-1,7,3,/,
CC(C)CCn1c(N)c(C(=O)OCC2CCCO2)c2nc3ccccc3nc21 (configuration not stated),72*,5,6,88*,2,1,6,PAD4 confirm=-21
COC(=O)C1=C(c2ccc(-c3ccccc3)c(F)c2)C[C@@H]2CC[C@H]1N2C(=O)NCCOc1ccc(OC)cc1,0,-7,-9,/,/,-5,/,
C[C@]12CC[C@H]3[C@@H](CCC4=CC(=O)CC[C@@H]43)[C@@H]1CC[C@@H]2O,5,/,/,/,/,/,/,
CCCCCCn1c(N)c(C(=O)NCCN2CCOCC2)c2nc3ccccc3nc21,-2,-10,4,5,-1,-3,/,
CCN1C(=O)/C(=C/c2ccc3c(c2)CCN3CCCCl)C(=O)NC1=S,-5,3,-1,56*,5,-4,70*,
O=C(Cc1ccc(Cl)c(Cl)c1)NCC1(N2CCOCC2)CCCCC1,-2,7,2,3,2,2,/,
O=C(N/N=C/c1c(O)n(Cc2ccc(F)cc2)c(=O)[nH]c1=O)c1ccccc1O,0,5,19,1,14,-4,/,
O=C(c1ccc(F)c([N+](=O)[O-])c1)N1CC2CC(C1)c1cccc(=O)n1C2 (configuration not stated),0,4,-6,16,3,0,/,
CCOC(=O)C(NC(=O)CC)(Nc1ccc(C(O)(C(=O)OCC)C(F)(F)F)cc1C)C(F)(F)F (configuration not stated),-2,0,1,7,-5,-4,/,
Cc1ccc(Cn2nc(C(=O)Nc3ccc(Br)cc3)cc2C)cc1,0,-3,-16,-6,-4,-9,/,
Nc1cc2nc3ccccc3nc2cc1N,-4,-5,17,56*,10,-6,41*,
COc1cc2c(cc1OC)-c1c(OC)c(OC)cc3c1C(C2)N(C)CC3 (configuration not stated),47*,2,2,70*,0,0,78*,PAD4 confirm=26*
N[C@@H](CCl)C(=O)O,5,2,-5,3,3,0,/,
CCN(CC)c1ccc(N=Cc2c(O)n(-c3ccccc3C)c(=O)[nH]c2=O)cc1,11,-1,6,28,-3,-2,/,
C[C@]12CC[C@@H]3c4ccc(O)c(O)c4CC[C@H]3[C@@H]1CC[C@@H]2O,1,0,-12,61*,-1,-4,8,
O=c1[nH]c(=S)[nH]c(O)c1N=Nc1ccc(SC(F)F)cc1,-1,1,-3,3,0,2,/,
Cc1c(N=Nc2c(O)[nH]c(=S)[nH]c2=O)c(=O)n(-c2ccccc2)n1C,3,1,-11,57*,-4,-1,6,
Cc1cc(NC(=O)CCl)on1,2,3,4,73*,0,0,99*,
CCCCOCCCn1c(N)c(C(=O)OCCOC)c2nc3ccccc3nc21,-11,-7,-2,38*,3,-1,35*,
Cc1cccn2c(=O)c3cc(C(=O)N4CCC5(CC4)OCCO5)n(C)c3nc12,1,-3,5,14,-4,0,/,
CCCCCn1c(N)c(C(=O)NCc2cccs2)c2nc3ccccc3nc21,65*,8,10,60*,5,-2,5,PAD4 confirm=-12
SMILES,PAD4 FP inh,LYPLA2 counter,PME-1 primary,GSTO1 inh,Fam108B inh,LYPLA1 counter,GSTO1 inh conf,others
O=C1NC(=S)N(C2CC2)C(=O)/C1=C/c1ccc2c(c1)CCN2CCCCl,-6,2,-7,56*,0,-3,63*,
Cn1c(CN2CCN(C(=O)COc3ccccc3)CC2)nc2cc([N+](=O)[O-])ccc21,-3,4,2,-1,1,3,/,
Cc1cc(NC(=O)CCl)no1,2,1,0,87*,3,-4,98*,
O=C1NC(=O)C(Sc2ccccc2[N+](=O)[O-])C(=O)N1,-1,2,1,48*,7,-4,8,
CCN(CC)c1ccc(N=Cc2c(O)[nH]c(=O)[nH]c2=O)cc1,26*,6,8,56*,-1,5,1,
Nc1c(C(=O)OC2CCCCC2)c2nc3ccccc3nc2n1CC1CCCO1 (configuration not stated),-13,4,5,42*,3,-4,-2,
CCCOC(=O)c1c(N)n(Cc2cccs2)c2nc3ccccc3nc12,-19,-4,9,42*,-1,-6,-2,
COC(=O)C1=C(c2ccc(Cl)c(C(F)(F)F)c2)C[C@@H]2CC[C@H]1N2C(=O)NCc1ccco1,-1,-2,-3,/,/,-1,/,
COc1ccc(N2C(=O)NC(=O)/C(=C/c3ccc([N+](=O)[O-])s3)C2=O)cc1,-9,-9,-5,30,10,-9,/,
O=C1CN=C(c2ccccc2)c2oc3ccc(Br)cc3c2N1,2,3,-3,-6,-1,-4,/,
Nc1c(C(=O)NCc2ccco2)c2nc3ccccc3nc2n1Cc1ccc(F)cc1,-5,2,0,71*,-1,0,2,
C[C@]12CC[C@H](O)C[C@H]1CC[C@@H]1[C@@H]2CC[C@]2(C)C(=O)CC[C@@H]12,1,/,/,/,/,/,/,
O=C1C(c2ccccc2)=C(N2CC2)c2ccccc21,-3,0,3,41*,-2,-3,33,
C=CCN1CCc2cccc3c2[C@H]1Cc1ccc(O)c(O)c1-3,-6,-6,1,87*,0,-6,17,
O=C(CCc1ccccc1)N1C[C@H]2C[C@@H](C1)c1cccc(=O)n1C2,1,10,1,-2,-3,1,/,
